This is a sample that favours compounds with a hit; in the whole collection about 21% have one here.
Pf growth 96h: P. falciparum growth inhibition at 96 hours | 320,000 tested, 6.9% active | P. falciparum luciferase reporter growth, 96 h | AID 504834 | Potency, µM (titrated, usually from 28.7 µM), inactives show top-dose activity change, negative = inhibition, usual class: inhibitors; also: potency is read from the fitted curve at half-maximal effect; % is scaled to controls: 0 for no effect and ±100 for the full control effect
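Luminescence readout: decreased luciferase signal marks inhibited growth of reporter-expressing P. falciparum in infected red cells (2% hematocrit, 0.05% parasitemia final), exposed to compound two generations (96 h, 37 C, 5% CO2).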
Giardia FBPA inh: Giardia lamblia aldolase inhibition; A8B2U2; purified Giardia FBPA; Potency, µM (highest dose often 59.6 µM), for the others: at the top dose activity, negative = inhibition, usual class: inhibitors; 290,000 tested, 0.71% active; AID 2451; also: potency is read from the fitted curve at half-maximal effect; % is scaled to controls: 0 for no effect and ±100 for the full control effect; nearly all actives have a fitted effect of over 55% in size
Target sequence (A8B2U2 whole entry, looked up): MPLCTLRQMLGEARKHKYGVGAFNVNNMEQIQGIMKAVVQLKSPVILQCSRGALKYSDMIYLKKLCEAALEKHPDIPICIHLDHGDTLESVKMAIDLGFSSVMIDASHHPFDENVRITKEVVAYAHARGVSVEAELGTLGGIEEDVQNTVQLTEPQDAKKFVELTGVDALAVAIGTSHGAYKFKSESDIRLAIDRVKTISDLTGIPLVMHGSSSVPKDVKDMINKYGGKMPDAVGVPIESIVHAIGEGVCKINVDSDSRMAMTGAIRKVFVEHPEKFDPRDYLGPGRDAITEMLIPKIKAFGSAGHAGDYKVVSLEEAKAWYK
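Giardia FBPA (40 nM reagent) was preincubated 10 min at RT with compound (up to 57.5 uM final), then substrate plus GAPDH/TPI/NAD/arsenate coupling system with diaphorase/resazurin was added; resorufin fluorescence (525/598 nm) was read after 20 min.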
Cycloheximide cs: affects cycloheximide protein synthesis inhibition readout, counter-screen; cell reporter, cycloheximide protein synthesis inhibition counterscreen; max response, %; 300,000 tested, 12% active; AID 2314; in the data active = max response mostly above about 13%, no sharp cut-off; inactive = mostly below about 14%; also: read at 38.3 µM for the half of the compounds with a filed dose; 0% is about no effect
Pf growth 48h: P. falciparum growth inhibition at 48 hours (one generation). 310,000 tested, 5.9% active. P. falciparum luciferase growth in erythrocytes, 48 h. Potency, µM (titrated, usually from 28.7 µM), for the others: top-dose activity change, negative = inhibition, hits mostly inhibitors; also: potency is read from the fitted curve at half-maximal effect; % is scaled to controls: 0 for no effect and ±100 for the full control effect
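Read-out is firefly luciferase luminescence from an integrated reporter in P. falciparum, so falling signal marks reduced parasite growth. Infected erythrocytes were at 2% hematocrit and 0.1% parasitemia (final) in Albumax-supplemented RPMI 1640.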
NS1 inh: blocks influenza NS1 protein function | Potency, µM (top dose mostly 46.1 µM), without a hit: at the highest dose activity, positive = more growth | 270,000 tested, 0.4% active; calls by dose curve; also: potency is read from the fitted curve at half-maximal effect; actives are rising curves; nearly all actives have a fitted effect of over 50% in size
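In this qHTS, NS1 from influenza A is expressed in budding yeast, where it slows growth. Cells are switched from glucose to 2% galactose medium (pH 6.0, -URA), treated with compound, and growth recovery is read at OD600.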
Shiga toxin inh: Shiga toxin inhibition; 290,000 tested, 9.2% active; Vero cells, Shiga toxin protein synthesis inhibition reporter; AID 2315; inhibition, % at 38.7 µM; in the data active = inhibition mostly above about 28%, no sharp cut-off; inactive = mostly below about 43%; also: 0% is about no effect
Active calls of the source: *. Unless noted, calls follow the shape of the dose curve; as a rule, active = well fitted curve in the direction sought with a large enough effect; inconclusive = small, poorly fitted or top-dose-only effect, or another doubt; inactive = no such curve, though single readings can be large; an effect the other way counts as inactive or inconclusive.

CCC/C=N/NC(=O)c1cccc(Br)c1 was read as Pf growth 96h inconclusive, Giardia FBPA inh -6%, Cycloheximide cs 9, Pf growth 48h inconclusive and Shiga toxin inh -6.
Screening COCCCNC(=S)N1CCC(NC(=O)Nc2ccc(C)cc2)CC1 returned Pf growth 96h 10%, Giardia FBPA inh 1%, Cycloheximide cs -3, Pf growth 48h -17%, NS1 inh 1% and Shiga toxin inh -29.
`CC(C)(C)c1cc(OC(=O)C2CCCC2)ccc1O` gave Pf growth 96h 5.2µM*, Giardia FBPA inh -4%, Cycloheximide cs -6, Pf growth 48h 14% and NS1 inh -56%.
`Cc1nc(N)sc1-c1csc(Nc2cccc(O)c2)n1` gave Pf growth 96h 0%, Giardia FBPA inh inconclusive, Cycloheximide cs 14*, Pf growth 48h 95%, NS1 inh 0% and Shiga toxin inh 30.
COc1ccc(CN(C(=O)c2oc3ccccc3c2C)C2CCS(=O)(=O)C2)cc1OC (stereo not given) was read as Pf growth 96h 7%, Giardia FBPA inh -4%, Cycloheximide cs 3, Pf growth 48h inconclusive, NS1 inh -16% and Shiga toxin inh 11.
For Cc1ccccc1-c1nc(N(C)C)c2ccccc2n1 the results were Giardia FBPA inh -1%.
For COc1ccc(-n2c(=O)c(-c3ccc(Cl)cc3)nc3cncnc32)cc1 the results were Giardia FBPA inh -2%.
Screening O=C1CCC(=O)N1c1ccc(-c2nc3sc4c(c3c(=O)o2)CCC4)cc1 returned Pf growth 96h 15%, Giardia FBPA inh 0%, Cycloheximide cs 2, Pf growth 48h 25%, NS1 inh 0% and Shiga toxin inh 9.
Screening CC1=NN(C(N)=S)C(=O)C1N=Nc1c(C)cc(C)cc1C (stereo not given) returned Pf growth 96h 4.1µM*, Giardia FBPA inh 10%, Cycloheximide cs 3, NS1 inh -131% and Shiga toxin inh -13.
Screening O=C(c1ccccc1)c1ccc(N2CCN(C(=O)c3cccc(F)c3F)CC2)c(F)c1 returned Pf growth 96h -102%, Cycloheximide cs 9, Pf growth 48h inconclusive, NS1 inh -5% and Shiga toxin inh 20.
Screening Nc1nc2ccccc2n1C(=O)c1ccco1 returned Pf growth 96h inconclusive, Giardia FBPA inh -5%, Cycloheximide cs 55*, Pf growth 48h 232%, NS1 inh 2% and Shiga toxin inh 90*.
Screening COCCCN1CC(=O)N2C(c3cccc(OC)c3)c3[nH]c4ccccc4c3C[C@H]2C1=O (stereo not given in full) returned Pf growth 96h inconclusive, Giardia FBPA inh -1%, Cycloheximide cs -5, Pf growth 48h inconclusive, NS1 inh 4% and Shiga toxin inh 10.
For CC(=O)c1cn(Cc2ccccc2)c(=O)[nH]c1=O the results were Pf growth 96h -2%, Giardia FBPA inh 3%, Cycloheximide cs 0, Pf growth 48h -12% and Shiga toxin inh -5.
Screening COc1cccc(CNc2ccc(C)c(Cl)c2)c1 returned Pf growth 96h inconclusive, Giardia FBPA inh -1%, Cycloheximide cs 39*, Pf growth 48h 8%, NS1 inh -7% and Shiga toxin inh 64*.
O=c1[nH]c(Cc2cccs2)nc2scc(-c3ccc(Cl)cc3)c12 was read as Pf growth 96h 11%, Giardia FBPA inh 5%, Cycloheximide cs 9, Pf growth 48h inconclusive, NS1 inh -4% and Shiga toxin inh 15.
COc1ccccc1C(=O)NCCc1c(C)[nH]c2c(C)ccc(F)c12 was read as Pf growth 96h -2%, Giardia FBPA inh 0%, Cycloheximide cs -4, Pf growth 48h 19% and Shiga toxin inh 4.
Cc1ccc(N(C)C(=O)c2cc(S(=O)(=O)N3CCCC3)cn2C)cc1 was read as Pf growth 96h 8%, Giardia FBPA inh 8%, Cycloheximide cs -2, Pf growth 48h -1%, NS1 inh 13% and Shiga toxin inh 14.
`COc1ccc(C(=O)Cc2ccc(OC)c(OC)c2)c(OC)c1` gave Giardia FBPA inh -9%, Cycloheximide cs 12*, Pf growth 48h -6%, NS1 inh -9% and Shiga toxin inh 71.
For O=C(O)c1cccc(-c2ccc(/C=N/NC(=O)C3COc4ccccc4O3)o2)c1 (stereo not given) the results were Pf growth 96h -5%, Giardia FBPA inh 7%, Cycloheximide cs 56*, Pf growth 48h 0%, NS1 inh -5% and Shiga toxin inh active.
Screening CCCc1cc(C(=O)Nc2cccc(Cl)c2)no1 returned Pf growth 96h 21%, Giardia FBPA inh 2%, Cycloheximide cs 23*, Pf growth 48h 93%, NS1 inh -65% and Shiga toxin inh 82*.
`CC(=O)Nc1ccc(N2Cc3ccccc3C2)cc1` gave Pf growth 96h inconclusive, Giardia FBPA inh -24%, Cycloheximide cs 10, Pf growth 48h 65%, NS1 inh inconclusive and Shiga toxin inh 13.
`Cc1ccc(S(=O)(=O)N2CCCCC2)cc1C(=O)NCCc1ccccc1` gave Pf growth 96h inconclusive, Cycloheximide cs 2, Pf growth 48h inconclusive, NS1 inh 9% and Shiga toxin inh -16.
COc1ccc(NC(=O)C(c2ccc(OC)cc2)N(C)C(=O)CC2NC(=O)NC2=O)cc1 (stereo not given) was read as Pf growth 96h 12µM*, Giardia FBPA inh 4%, Cycloheximide cs 1, Pf growth 48h 16%, NS1 inh -2% and Shiga toxin inh -12.
`COc1cc2[nH]c(=O)n(Cc3ccccc3Cl)c(=O)c2cc1OC` gave Pf growth 96h 4.7µM*, Giardia FBPA inh 4%, Cycloheximide cs -2, Pf growth 48h -4%, NS1 inh -2% and Shiga toxin inh -8.
Cc1ccc(N/C=C2\C(=O)C3(C)CCC2C3(C)C)cc1C (stereo not given) was read as Pf growth 96h inconclusive, Giardia FBPA inh 2%, Cycloheximide cs 21*, Pf growth 48h -8% and Shiga toxin inh 27.
Screening Cc1noc(C(=O)Nc2ccc(C#N)cc2)c1Cl returned Pf growth 96h 167%, Giardia FBPA inh 5%, Cycloheximide cs -1, Pf growth 48h 37%, NS1 inh 6% and Shiga toxin inh 34.
`O=C1CNC(=S)N1C1CCCCCC1` gave Pf growth 96h 1%, Giardia FBPA inh -6%, Cycloheximide cs 1, Pf growth 48h -1%, NS1 inh -3% and Shiga toxin inh -5.
`CCOc1ccc(-n2c(C)cc(/C=N/Nc3nc(C)cc(=O)[nH]3)c2C)cc1` gave Pf growth 96h inconclusive, Giardia FBPA inh -13%, Cycloheximide cs -2, Pf growth 48h 1.7µM*, NS1 inh 6% and Shiga toxin inh 9.
